IDE inh – inhibits human insulin-degrading enzyme in HEK cells; actives 0.41% (n = 320,000); inhibition, % at 5.59 µM; FAbetaB cleavage, fluorescence polarization;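 active means percent inhibition above the average of all tested compounds plus 3 SD, set per screening campaign, cut at about 16% in these data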;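 further: IDE supplied by intact live HEK cells; FP after avidin binding of uncleaved biotin substrate so inhibition keeps polarization high; 0% = DMSO wells and 100% = 60 µM reference IDE inhibitor Ii1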
LANA-H2B inh – blocks KSHV LANA binding to histone H2A/H2B | inhibition, % (no concentration beside the values) | cell-free LANA-H2A/H2B peptide, fluorescence polarization | actives 0.6% (n = 320,000) | AID 2629; in the data active means inhibition mostly above about 10%, no sharp cut-off; inactive means mostly below about 6.7%
HDAC3 inhib – human HDAC3 inhibition. recombinant HDAC3, fluorogenic peptide/trypsin coupled, fluorescence. AID 2718. inhibition, % at 8.3 µM. actives 0.15% (n = 320,000); in the data active means inhibition above about 26%, passing the limit was not always enough; inconclusive means no clear call, values can overlap the other calls
IDE act – boosts human insulin-degrading enzyme activity in HEK cells; P14735; FAbeta-B cleavage, fluorescence polarization; 0% vehicle, 100% cell-free pure enzyme wells; activation, % at 5.96 µM; actives 0.073% (n = 340,000); AID 493087;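 active means activation above the mean of all tested compounds plus 3 SD, set per screening campaign, cut at about 17% in these data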
IDE cell inh cf – confirmation of human insulin-degrading enzyme inhibitors in cells | shares compounds with IDE inh | HEK cells, FAbetaB cleavage, fluorescence polarization | inhibition, % at 5.59 µM | actives 51% (n = 1,200) | AID 435028;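 active means mean inhibition across triplicate wells above the cutoff set by the earlier primary insulin-degrading enzyme screen, cut at about 16% in these data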;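 further: 0% = DMSO wells and 100% = 60 µM reference IDE inhibitor Ii1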
HEK293 tox – kills HEK cells in IDE inhibitor counter-screen | shares compounds with IDE inh | inhibition, % at 5.59 µM | HEK293 cytotoxicity, ATP luminescence | actives 28% (n = 1,200); in the data active means inhibition above about 22%;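 further: 0% = vehicle wells and 100% = reference cytotoxic drug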
FP fluor counter – fluorescence interference counter-screen for IDE inhibitors. FP counterscreen for fluorescent artifacts, IDE probe project. 30 tested, under 10 active. shares compounds with IDE inh. IC50, µM; call rule not given here
* = called active by the depositor; ? = inconclusive; . = not tested or not shown. Hits are enriched below; roughly 1.1% of the tested compounds scored in any of these assays.

SMILES	IDE inh	LANA-H2B inh	HDAC3 inhib	IDE act	IDE cell inh cf	HEK293 tox	others
CC(=O)NC(c1ccco1)c1cc(Cl)c2ccccc2c1O (stereo not drawn)	35.8*	2.2	-34.6	-7.5	10.8	6.4
CC1=C/C(=C\C=C(C#N)C#N)N(C)c2ccccc21	80.6*	-7.6	0.9	-86.6	125.1*	22.8*
Cn1c(N)c(C(=O)CSc2nc(N)cc(N)n2)c(=O)n(C)c1=O	20.8*	11.4	2.0	-31.5	7.7	8.6
CCOc1ccc2[nH]c3c(N4CCN(c5ccccn5)CC4)ncnc3c2c1	25.0*	-0.3	-2.2	-29.9	7.5	25.9*
COc1cc(/C=C2\SC(=S)N(CC(=O)O)C2=O)ccc1OC(=O)c1ccco1	23.6*	-4.6	20.4	-31.2	107.0*	4.7
COc1ccc(C(=O)c2c(-c3cccc(C)c3)oc3ccc(N4CCOCC4)cc23)cn1	0.6	-0.6	-3.5	1.4	.	.
CC(Oc1ccccc1)C(=O)NNS(=O)(=O)c1ccc([N+](=O)[O-])cc1 (stereo not drawn)	-1.9	-6.7	2.5	2.1	.	.
COc1cc(/C=C2\SC(=S)N(NC(=O)c3ccc(O)c(OC)c3)C2=O)ccc1O	108.7*	-7.7	7.1	-105.6	88.8*	8.7
CCN(CC)c1ccc(/C=C/c2nc3ccccc3s2)cc1	11.6	-8.0	4.0	.	.	.
O=C(CSc1nnc(-c2cccc(Cl)c2)n1Cc1ccco1)Nc1ccccc1C(F)(F)F	.	.	.	.	.	.	FP fluor counter=>54.7
COc1ccc(N=Cc2oc3ccc4ccccc4c3c2O)cc1	18.4*	-0.9	8.5	-27.5	29.2*	5.3
CCCCCN(C(=O)CCC(=O)OCC(=O)N(C)c1ccccc1)c1c(N)n(CCCC)c(=O)[nH]c1=O	0.4	-0.5	-2.5	2.2	.	.
COc1ccc(-[n+]2c(C)cc(/C=C3\Sc4ccccc4N3C)cc2C)cc1	71.8*	-98.7	19.0	-65.1	105.3*	111.5*
O=C(Nc1ccc2c(c1)OCO2)C1CC(c2ccccc2O)=NO1 (stereo not drawn)	0.3	0.9	-4.5	-2.4	.	.
O=C(NC1CC1)c1cccc2c1C(=O)c1ccc(N3CCC(Cc4ccccc4)CC3)cc1S2(=O)=O	39.6*	6.6	7.6	-33.3	70.2*	45.2*
N=C1/C(=C/c2coc3ccccc3c2=O)C(=O)N=C2SC(c3ccco3)=NN12	14.5	-4.8	-6.5	.	.	.
CCN(CC)c1ccc(/C=C2\C(=O)c3ccc(C(=O)O)cc3C2=O)cc1	141.5*	-8.5	3.5	-106.4	25.9*	12.2
COC(=O)[C@@]12CCCN1[C@H](c1ccc(-c3cccc(Cl)c3)cc1)[C@H]1C(=O)N(C)C(=O)[C@H]12	6.3	8.6	3.3	-5.1	.	.
Cc1ccc(NC(=O)CSc2nnc(-c3cccc(Cl)c3)n2Cc2ccco2)c(C)c1	.	.	.	.	.	.	FP fluor counter=>54.7
COc1cccc(N2CCN(c3ncnc4c3[nH]c3ccc(F)cc34)CC2C)c1 (stereo not drawn)	38.4*	-12.7	13.0	-12.5	27.9*	122.1*
C=CCN1C(=O)/C(=C/c2ccc(O)cc2)S/C1=N/c1nccs1	118.6*	1.7	-2.0	-111.3	93.5*	20.1
Cn1cc(/C=C/c2cc[n+](C)cc2)c2cc(Cl)ccc21	38.2*	-199.4	5.5	-11.6	62.3*	80.9*
Cc1c(C)c2ccc(OCC(=O)N3CCC[C@@H]3C(=O)O)c(C)c2oc1=O	17.2*	4.5	-6.8	4.6	1.7	15.0
N=c1ccn(CC(=O)c2ccc(-c3ccccc3)cc2)cc1	43.1*	2.7	-2.1	-26.9	11.0	88.4*
O=c1[nH]nc(-c2ccccc2)c2ccccc12	4.5	-4.3	.	-7.6	.	.
SMILES	IDE inh	LANA-H2B inh	HDAC3 inhib	IDE act	IDE cell inh cf	HEK293 tox	others
Cc1ccc(-n2sc3ccccc3c2=O)cc1	97.2*	-3.6	51.6*	-51.0	32.4*	99.4*
N/C(COc1cc(Cl)cc(Cl)c1)=N\O	-2.5	-1.2	?	6.2	.	.
Oc1c(Cl)cc(Cl)cc1/C=C/c1ccc2cccc(O)c2n1	33.0*	-0.7	-2.4	-53.9	54.2*	15.3
Fc1ccccc1CN1CCCCCCC1	3.1	-3.7	-1.3	-0.8	.	.
O=c1onc(-c2ccccc2)c2ccccc12	16.4*	9.0	-5.0	9.3	6.5	2.6
COc1cc(C)c(S(=O)(=O)NOCc2ccccc2)c(C)c1C	5.0	1.1	5.7	-1.5	.	.
CC(C)C(c1nnnn1C1CCCC1)N1CCC(C(N)=O)CC1 (stereo not drawn)	-6.6	-3.0	?	0.4	.	.
O=C(C1CC(=O)N(c2ccc(F)cc2)C1)N1CCOCC1 (stereo not drawn)	-8.3	-2.0	0.6	-1.7	.	.
CC(OC(=O)CNC(=O)c1ccc2ccccc2c1)C(=O)N(C)C1CCCCC1 (stereo not drawn)	3.1	-3.9	-5.2	-0.9	.	.
COC(=O)c1cccc(-n2sc3ccccc3c2=O)c1	67.5*	-2.7	66.6*	-23.4	37.3*	45.5*
Cc1sc2nc(C)n(/N=C/c3ccccc3)c(=O)c2c1C	16.2*	-0.2	-1.2	-10.8	10.2	12.9
Clc1cc2cccnc2c2ccccc12	19.4*	-2.7	3.3	-9.7	13.1	4.5
Cn1c(SCc2nc(-c3ccc(Br)cc3)no2)nnc1-c1ccco1	9.0	-0.6	-0.4	-7.5	.	.
CCOC(=O)C1C(=O)NC(C(=O)OCC)(C(=O)OCC)C1CC (stereo not drawn)	.	.	.	1.6	.	.
CC(OC(=O)c1cccc(-n2cnnn2)c1)C(=O)Nc1cccc(Cl)c1 (stereo not drawn)	-3.2	-6.4	-2.8	-3.5	.	.
COC(=O)[C@]1(C)N[C@H](CN(C)C(=O)Nc2ccc(C)cc2)[C@@H]2C(=O)N(Cc3ccccc3)C(=O)[C@@H]21	1.3	-1.4	-2.4	-0.9	.	.
COc1ccc(C(=O)/C=C/c2cc(OC)c(O)c(OC)c2)c(F)c1	51.7*	-2.7	.	-57.7	87.3*	43.2*
O=C(NN1C(=O)/C(=C/c2cccs2)SC1=S)c1cccnc1	1.7	-3.8	6.4	.	.	.
O=C(Nc1ccccc1C(=O)NCc1cccnc1)c1ccccc1F	-0.8	0.8	0.7	-0.3	.	.
CCOC(=O)CN1CCc2c(C)nc3c(-c4ccc(OC)c(OC)c4)cnn3c21	2.8	1.0	5.6	-0.7	.	.
Nc1c(C(=O)Nc2nc3ccccc3s2)sc2nc(-c3cccs3)ccc12	28.9*	-0.2	-20.7	-22.0	37.1*	81.2*
